# The list is not random: actives were taken first. Their share in the collection is about 1.4%.
# MEX-5 binding = C. elegans MEX-5 TCR-2 RNA binding activity; MEX-5/FITC-TCR2 RNA binding, fluorescence polarization; active compounds read low; activity score (negative = inhibition of binding), % at 10 µM; 0.38% of 300,000 active; AID 1832;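 active means inhibition past about -25% in most replicates, and total fluorescence under double the plate's negative control median, limit read from the data; inconclusive means replicates evenly split on the limit, or fluorescence at least double controls; inactive means too little inhibition in most replicates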;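 further: 0% = DMSO and -100% = 5 µM competing unlabeled TCR2 RNA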
# GLD-1 TGE inh = GLD-1-TGE RNA interaction inhibition (C. elegans); Q17339; 0.44% of 320,000 active; AID 2280; inhibition, % at 5.96 µM; purified GLD-1 + fluorescein TGE RNA, fluorescence polarization;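 active means percent inhibition above a per-plate cutoff, the plate mean of test compounds plus 3 SD, cut at about 30% in these data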;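 further: 0% = DMSO wells with GLD-1 and probe and 100% = wells lacking GLD-1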
# Bcl-xL primary = Bcl-xL (human) inhibition; 0.7% of 320,000 active; inhibition, % at 10.9 µM; Q07817; GST-Bcl-xL / FITC-Bim BH3 peptide fluorescence polarization; AID 2129;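 active means inhibition above the mean of all tested compounds plus 3 SD, cutoff set per campaign, cut at about 30% in these data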;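 further: 0% = DMSO wells and 100% = unlabeled Bim-BH3 peptide competitor; inhibitors lower millipolarization by displacing the labeled peptide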
# MCL1-BIM inh = inhibitors of human MCL1 binding to BIM-BH3 peptide; Q07820; GST-MCL1 / FITC-Bim-BH3 fluorescence polarization; inhibition, % at 10.9 µM; 0.68% of 320,000 active;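 active means inhibition above the mean inhibition of all tested compounds plus 3 SD, set per campaign, cut at about 40% in these data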;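 further: 0% = DMSO wells and 100% = unlabeled Bim-BH3 peptide control; higher means more loss of mP so more displacement of Bim peptide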
# E coli Lon inh = E. coli protease La inhibition | purified E. coli Lon protease, fluorescence polarization | inhibition, % at 7.94 µM | 0.42% of 360,000 active | AID 602123; in the data active means inhibition above about 13%, passing the limit was not always enough;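 further: 0% = enzyme with probe and DMSO and 100% = no enzyme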
# Target sequence (P0A9M0 whole entry, looked up): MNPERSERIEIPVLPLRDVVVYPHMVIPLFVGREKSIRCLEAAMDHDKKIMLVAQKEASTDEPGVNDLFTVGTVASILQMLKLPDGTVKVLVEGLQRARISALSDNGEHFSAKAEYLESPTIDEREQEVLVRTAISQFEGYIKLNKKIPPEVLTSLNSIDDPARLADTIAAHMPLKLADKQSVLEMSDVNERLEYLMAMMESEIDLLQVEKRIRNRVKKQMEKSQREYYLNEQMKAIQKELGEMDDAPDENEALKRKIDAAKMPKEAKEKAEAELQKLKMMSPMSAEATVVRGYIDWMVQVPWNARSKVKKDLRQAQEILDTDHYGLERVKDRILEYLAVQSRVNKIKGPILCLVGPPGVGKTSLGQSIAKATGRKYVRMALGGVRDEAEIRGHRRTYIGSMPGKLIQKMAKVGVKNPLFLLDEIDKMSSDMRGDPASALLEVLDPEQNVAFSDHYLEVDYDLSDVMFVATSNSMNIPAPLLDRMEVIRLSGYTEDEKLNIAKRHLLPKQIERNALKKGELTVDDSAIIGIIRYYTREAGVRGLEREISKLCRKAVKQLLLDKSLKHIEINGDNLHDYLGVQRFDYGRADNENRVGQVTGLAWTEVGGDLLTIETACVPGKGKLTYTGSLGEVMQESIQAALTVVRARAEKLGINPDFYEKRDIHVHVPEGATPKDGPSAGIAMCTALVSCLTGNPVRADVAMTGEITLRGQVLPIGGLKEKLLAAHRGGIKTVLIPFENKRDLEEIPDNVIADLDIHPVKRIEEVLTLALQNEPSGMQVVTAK
# Bcl-xL conf = counter-screen for MCL1 inhibitors: confirmation of human Bcl-xL inhibitors | shares compounds with MCL1-BIM inh | GST-Bcl-xL / FITC-Bim BH3 peptide FP binding | inhibition, % at 10.9 µM | 54% of 1,700 active | AID 2166;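 active means inhibition above a cutoff equal to the mean inhibition of all tested compounds plus 3 SD, cut at about 30% in these data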;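 further: 0% = DMSO wells and 100% = unlabeled Bim BH3 control peptide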
# MCL1 inh confirm = confirmation of human MCL1 and BIM-BH3 interaction inhibitors; GST-MCL1 / FITC-Bim-BH3 fluorescence polarization; AID 2168; inhibition, % at 10.9 µM; shares compounds with MCL1-BIM inh; 61% of 1,700 active;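 active means inhibition above the average of all tested compounds plus 3 SD, cut at about 40% in these data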;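 further: 0% = DMSO wells and 100% = unlabeled Bim-BH3 control peptide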
# * = called active by the depositor; ? = inconclusive; . = no result shown; + = active, no number.
SMILES,MEX-5 binding,GLD-1 TGE inh,Bcl-xL primary,MCL1-BIM inh,E coli Lon inh,Bcl-xL conf,MCL1 inh confirm
CCSc1nnc(N2C(=O)C(O)=C(C(=O)c3ccco3)C2c2cccc(OC)c2)s1 (configuration not stated),-1.5,79.0*,59.9*,59.6*,19.3,65.1*,75.8*
Nc1ccc(S(N)(=O)=O)cc1,-1.6,1.6,-1.8,-1.2,.,.,.
O=C(NNC(=O)c1ccccc1F)c1cccc(-n2cccc2)c1,-2.9,-1.2,7.2,65.4*,-12.8,23.0,91.9*
CC(C)NC(=O)CN1C(=O)c2ccccc2S1(=O)=O,0.4,5.7,5.5,+,2.1,6.4,-3.1
O=C(Cn1ccc2ccccc2c1=O)NCCC(=O)Nc1cccc(Cl)c1,-1.3,-4.9,-1.2,5.3,-6.5,.,.
O=C(O)c1cc(O)c2c(c1)C(=O)c1cccc(O)c1C2=O,-27.7*,89.4*,114.3*,146.6*,28.8,117.6*,144.3*
COc1cc(OC)c(C2C(C(=O)O)c3ccccc3C(=O)N2C)cc1OC (configuration not stated),0.7,0.2,7.2,7.9,-6.7,.,.
Cc1ccc(S[C@@H](CCN2CC[C@H](C(C)(C)C)CCC2=O)c2ccccc2)cc1,0.1,5.1,-0.8,-1.1,7.6,.,.
CN1CCN(C2=Nc3c(Cl)cc(Cl)c4cccc2c34)CC1,-7.4,39.9*,74.7*,80.0*,11.5,82.3*,109.7*
O=C(N/N=C/c1cc(Cl)cc(Cl)c1O)c1ccncc1,-0.5,67.5*,71.7*,55.9*,-70.1,67.1*,66.6*
Cc1ccc(OCC(=O)c2c(N)n(C)c(=O)n(C)c2=O)c([N+](=O)[O-])n1,.,14.4,35.9*,71.9*,5.1,23.2,59.4*
Cn1nc(-c2ccccc2)c2nc3ccccc3nc21,?,-13.1,55.6*,55.4*,-4.9,101.5*,111.1*
CC1CCN(C(=O)COC(=O)c2cccc(S(=O)(=O)N3CCOCC3)c2)CC1,.,.,.,.,-3.8,.,.
C=CCN1C(=O)/C(=C2/Sc3ccc(OC)cc3N2C)SC1=Nc1ccccc1,-1.3,1.3,5.7,1.6,-4.1,.,.
COc1ccc(NC(=O)CSc2nc3nc(C)cc(C)c3c(=O)[nH]2)cc1,2.4,15.7,34.9*,55.3*,-1.5,1.6,3.1
Cc1ccc(C)c(S(=O)(=O)Nc2ccc3oc(C)c(C(=O)O)c3c2)c1,1.3,0.8,12.3,41.6*,-14.4,21.5,59.9*
c1coc(-c2nc3ccccc3nc2-c2ccco2)c1,?,9.7,33.6*,60.5*,6.6,33.6*,42.3*
Cc1cc(C)c2cc3c(ccn3C3OC[C@H](O)[C@H](O)[C@H]3O)cc2n1 (some centres not stated),-12.6,5.2,88.3*,100.4*,13.7,71.5*,86.2*
CC(C)(C)OC(=O)N1CC=C2C(C#N)=C(N)C(C#N)(C#N)[C@H](c3cccnc3)[C@H]2C1,-28.0*,36.5*,53.2*,66.7*,-13.5,45.3*,47.2*
O=C(COC(=O)c1ccc(O)cc1)NC(c1ccccc1)c1ccccc1,.,-0.7,.,.,-0.7,.,.
Cc1ccc(CNC(=O)c2ccc(F)c(S(=O)(=O)N3CCOCC3)c2)cc1,.,.,.,.,-3.2,.,.
c1coc(CNc2c3c(nc4ccccc24)CCC3)c1,-13.8,-101.7,65.0*,62.1*,-12.0,14.5,9.8
CCc1ccc[n+](-c2[nH]c(=O)sc2/C=N/N=C(\[O-])CCn2c3ccccc3c3ccccc32)c1,-7.7,14.4,20.5,32.3,9.7,.,.
N#CC(C(=O)NCCc1ccccc1)c1nc2ccccc2nc1N1CCCCC1 (configuration not stated),?,3.8,8.2,3.3,5.1,.,.
O=C(CNC(=O)c1ccccc1F)c1ccccc1,-1.8,9.1,4.6,5.0,0.4,.,.

# Assay outcomes from PubChem.
